FBPA coupling cs: coupling enzyme interference in Giardia aldolase counter-screen; coupling enzyme system counterscreen, AmpLite Red fluorescence; 290,000 tested, 0.67% active; activity change, negative = inhibition, % at 58.2 µM, hits read low; in the data active = activity change below about -30%
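Counterscreen lacking aldolase: glyceraldehyde-3-phosphate coupling-enzyme reagent preincubated 10 min at RT with compound (at 57.5 uM final), then substrate/coupling system with AmpLite Red added; fluorescence read at 525/598 nm after 20 min RT.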
ALDH1A1 block: ALDH1A1 (human) enzyme inhibition. P00352. Purified ALDH1A1, NADH fluorescence, propionaldehyde substrate. Potency, µM (series often up to 75.3 µM), without a hit: at the highest dose activity, negative = inhibition, hits mostly inhibitors. 220,000 tested, 7.3% active. AID 1030;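 also: potency is read from the fitted curve at half-maximal effect; plate controls were no enzyme wells and a reference inhibitor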
NPSR antag: antagonists of human neuropeptide S receptor cAMP signaling; Q6W5P4; CHO-NPSR cells, cAMP TR-FRET, antagonist mode; Potency, µM (highest dose often 38.3 µM), for inactives: at the top dose activity change, negative = inhibition, actives largely listed as inhibitors; 220,000 tested, 1% active; AID 1461; active = well fitted curve in the direction sought with a large enough effect; inconclusive = small, poorly fitted or top-dose-only effect, or another doubt; inactive = no such curve, though single readings can be large; an effect the other way counts as inactive or inconclusive; also: potency is read from the fitted curve at half-maximal effect; nearly all actives have a fitted effect of over 50% in size
Target sequence (Q6W5P4 whole entry, looked up): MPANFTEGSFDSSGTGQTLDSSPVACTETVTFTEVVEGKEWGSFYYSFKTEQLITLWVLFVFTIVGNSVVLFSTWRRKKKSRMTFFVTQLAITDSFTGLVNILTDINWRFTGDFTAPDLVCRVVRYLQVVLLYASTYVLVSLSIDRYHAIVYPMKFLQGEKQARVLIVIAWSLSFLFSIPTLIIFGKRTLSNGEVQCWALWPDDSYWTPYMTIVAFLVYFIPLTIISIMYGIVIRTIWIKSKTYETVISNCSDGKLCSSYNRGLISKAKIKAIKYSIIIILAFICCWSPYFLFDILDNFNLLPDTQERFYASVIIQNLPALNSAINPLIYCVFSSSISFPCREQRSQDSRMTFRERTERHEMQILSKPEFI
Sfp PPTase inh: inhibitors of Bacillus subtilis Sfp phosphopantetheinyl transferase | Q9F4F7 | Biochemical Sfp PPTase activity, qHTS | Potency, µM, inactives show largest response in the series, negative = inhibition, usual class: inhibitors | 310,000 tested, 3.5% active; active = well fitted curve in the direction sought with a large enough effect; inconclusive = small, poorly fitted or top-dose-only effect, or another doubt; inactive = no such curve, though single readings can be large; an effect the other way counts as inactive or inconclusive;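 also: the enzyme is Sfp with the accession as filed and its product quenches rhodamine fluorescence; potency is read from the fitted curve at half-maximal effect; 0% = enzyme reaction without inhibitor and -100% = no enzyme wells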
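Fluorescence-quenching assay: 15 nM Sfp-PPTase preincubated 15 min at room temperature with compound, then 5 uM rhodamine-CoA and 12.5 uM BHQ-2-labelled YbbR peptide added. Fluorescence (ex 525/em 598 nm) read at start and after 30 min; difference gives rate.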
JMJD2E inh: inhibitors of human JMJD2E histone demethylase; JMJD2E catalytic domain, FDH-coupled NADH fluorescence (FDH is formaldehyde dehydrogenase); AID 2147; Potency, µM (titrated, usually from 57.1 µM), for inactives: top-dose activity change, negative = inhibition, actives largely listed as inhibitors; 230,000 tested, 1.6% active; B2RXH2;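 also: potency is read from the fitted curve at half-maximal effect; 0% = wells with enzyme and -100% = buffer wells without enzyme; nearly all actives have a fitted effect of over 50% in size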
RGS12 GoLoco inh: RGS12 GoLoco-Gai1 interaction inhibition; P63096; Gai1:RGS12 GoLoco peptide FP, rhodamine, 10 min; Potency, µM (doses to about 61.6 µM), for the others: top-dose activity, negative = inhibition, hits mostly inhibitors; 230,000 tested, 0.44% active; AID 880; active = well fitted inhibition curve with a large enough effect, not every such curve was filed as active; inactive = no such curve, though single readings can be large or run the other way; also: potency is read from the fitted curve at half-maximal effect; nearly all actives have a fitted effect of over 30% in size
Target sequence (P63096 whole entry, looked up): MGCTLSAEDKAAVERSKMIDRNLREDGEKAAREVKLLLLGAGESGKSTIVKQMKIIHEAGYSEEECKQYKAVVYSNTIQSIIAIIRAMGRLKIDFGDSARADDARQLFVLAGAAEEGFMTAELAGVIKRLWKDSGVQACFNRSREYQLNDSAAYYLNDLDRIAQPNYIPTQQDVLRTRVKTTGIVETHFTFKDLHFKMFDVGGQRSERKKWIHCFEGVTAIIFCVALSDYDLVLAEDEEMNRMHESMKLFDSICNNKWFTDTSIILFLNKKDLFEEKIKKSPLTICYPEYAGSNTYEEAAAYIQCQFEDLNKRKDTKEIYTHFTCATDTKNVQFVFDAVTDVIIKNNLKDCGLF
* = called active by the depositor; ? = inconclusive; · = no result shown; ! = repeats disagree; [ ] = another dose, or the depositor's remark. This is a sample that favours compounds with a hit; in the whole collection about 8.5% have one here. Unless noted, calls follow the shape of the dose curve; as a rule, active = well fitted inhibition curve with a large enough effect (not every such curve was filed as active); inconclusive = small, poorly fitted or top-dose-only effect, or another doubt; inactive = no such curve, though single readings can be large or run the other way. Unless noted, % is scaled to controls: 0 for no effect and ±100 for the full control effect.

SMILES | FBPA coupling cs | ALDH1A1 block | NPSR antag | Sfp PPTase inh | JMJD2E inh | RGS12 GoLoco inh
COc1ccc(-c2cc(C(=O)Nc3ccc(S(=O)(=O)Nc4onc(C)c4C)cc3)c3ccccc3n2)cc1OC | 9.7 | -0.9% | 3.4% | -23.7% | ? | 1.2%
CN(C)c1ccc(NC2=C(Cl)C(=O)c3ccccc3C2=O)cc1 | -42.7* | ? | ? | ? | 6.8% | -32.1%
CCc1ccc2n(-c3ccc(OC)cc3)c([S-])c(C(=O)Nc3cc(C)cc(C)c3)[n+]2c1 | 2.4 | · | 10µM* | -5.7% | -19.9% | 31.0%
N#Cc1c(NC(=O)CCCC(=O)O)sc2c1CCCCC2 | -4.7 | ? | 4.2% | 56.2µM* | -0.8% | 0.0%
O=C(COC(=O)c1ccc(NS(=O)(=O)c2cccs2)cc1)NCc1ccco1 | 3.5 | · | -13.6% | 35.5µM* | -11.8% | 10.8%
COc1ccc(C2C=C3CNS(=O)(=O)C3CC2OC(=O)c2cccs2)cc1 (stereo not given) | -0.6 | · | · | -14.8% | · | ·
COc1ccc(-n2ncc(C(C)NS(=O)(=O)c3cccs3)c2C)cc1 (stereo not given) | -3.2 | · | · | 9.5% | · | ·
Oc1c(Cl)cc(Cl)cc1C1=NNC(c2ccc(Cl)cc2)C1 (stereo not given) | 1.8 | 6.31µM* | -23.9% | 3.3% | ? | -0.2%
O=C1Nc2ccccc2/C1=C/C(=O)c1cccs1 | -3.8 | ? | -24.7%[46.1 µM] | 44.7µM* | -7.3% | 2.5%
CC(C)(C)c1ccc(S(=O)(=O)NCc2ccc(C(=O)NCC3CCCO3)cc2)cc1 (stereo not given) | · | · | · | 11.5% | · | ·
O=[N+]([O-])c1cccc(Cl)c1 | · | 25.1µM* | · | · | · | 1.6%
O=C(Cc1cccc(F)c1F)NC1CCCN(Cc2ccc(Cl)cc2)C1 (stereo not given) | 3.1 | · | · | 17.9% | · | ·
O=C(c1ccco1)N1CCCN(Cc2nc(-c3ccc4c(c3)OCO4)no2)CC1 | 1.6 | 22.4µM* | -15.8% | 10.6% | -4.6% | 8.1%
O=C(NCc1cccc2[nH]ccc12)C1CCC(=O)N(CCc2ccc(Cl)cc2)C1 (stereo not given) | · | · | · | 17.4% | · | ·
CCCCCC#CCC#CCC#CCC#CCCCC(=O)O | 3.9 | -9.8% | -5.6% | -14.6% | 15.8µM*! | 51.0%
CCCOc1ccc(N2C(=O)CC(N(Cc3ccc(OC)cc3)C(=S)Nc3ccccc3)C2=O)cc1 (stereo not given) | -7.9 | 3.0% | -21.3%[46.1 µM] | -6.6% | -1.1% | -7.9%
CN(C)c1ccc(C(=S)N2CCN(S(=O)(=O)c3ccccc3)CC2)cc1 | 1.0 | · | · | -5.8% | · | ·
COc1ccc(Cn2nnnc2C(c2ccc(N(C)C)cc2)N2CCC(C)CC2)cc1 (stereo not given) | -0.1 | 25.1µM* | ? | 0.3% | ? | 6.1%
CC(=O)NC1C(=O)N(Cc2ccccc2)c2ccc(Br)cc21 (stereo not given) | 0.3 | · | -8.2% | 4.8% | -1.2% | -2.0%
Cc1noc(C)c1-c1nc(NCc2cccs2)c2ccccc2n1 | 0.8 | 8.7% | · | 70.8µM* | · | -0.8%
CN(C)Cc1ccccc1-c1ccc2ncnc(NCc3cccs3)c2c1 | -1.3 | 6.5% | · | 7.8% | -2.6% | 4.3%
S=C(NCc1cccnc1)Nc1ccc(Oc2ccccc2)cc1 | 3.8 | 31.6µM* | -2.8% | 39.8µM* | ? | 8.5%
Cc1ccc(N(C(=O)CNC(=O)c2ccco2)C(C(=O)NC2CCCCC2)c2cccnc2)cc1 (stereo not given) | -2.1 | · | · | 12.3% | · | ·
Cc1cccc(NC(=O)CSc2nnc(CNC(=O)c3ccc(S(=O)(=O)N(C)C)cc3)n2-c2cccc(C)c2)c1 | 6.2 | ? | -24.1% | -5.4% | -2.3% | 9.3%
Cc1ccc(S(=O)(=O)N(C)c2cccc3cccnc23)cc1 | 2.2 | · | · | 9.7% | · | ·
SMILES | FBPA coupling cs | ALDH1A1 block | NPSR antag | Sfp PPTase inh | JMJD2E inh | RGS12 GoLoco inh
COc1ccc(NC(=O)CC2Oc3ccccc3NC2=O)c(OC)c1 (stereo not given) | 1.2 | · | · | 9.7% | · | ·
COc1ccc(CCC(=O)OCC(=O)Nc2ccc(OC)c(OC)c2)cc1OC | 2.8 | · | · | 9.4% | · | ·
CC(=O)n1cc([C@@H]2C=C(C(=O)NCc3ccccc3)O[C@H](OCc3ccc(CO)cc3)C2)c2ccccc21 | 4.7 | · | -44.4% | 14.6% | 10µM* | 158.3%
Cc1cc(C(=O)COC(=O)c2ccccc2Br)c(C)n1CC1CCCO1 (stereo not given) | -5.9 | · | -35.2% | -5.8% | 18.2% | 5.2%
Cn1nnnc1SCC(=O)Nc1nc2c(s1)CCCC2 | -1.2 | -11.1% | 2.7%[46.1 µM] | 12.0% | 3.3% | -5.5%
CC1(C)CC(=O)c2c(nn(-c3ccccc3)c2-c2ccncc2)C1 | -0.8 | 14.1µM* | -1.7%[46.1 µM] | 17.9% | -3.0% | -2.5%
CC12C=C(/C=C/c3ccc(F)cc3)C(C)(C1)C(c1ccc(F)cc1)CC2=O (stereo not given) | 0.4 | -0.6%[13.5 µM] | · | ? | · | ·
CC(C)Oc1cccc(C(=O)NC(=S)Nc2ccccc2)c1 | -3.1 | 10µM* | -35.7% | -18.5% | 6.3% | -0.9%
COC(=O)[C@H]1C[C@@H]1[C@H](NC(=O)c1ccccc1)c1ccccc1 | 0.5 | 8.91µM* | 3.7% | 3.4% | -4.9% | -10.7%
CC(=O)OCC1OC(C#CCC2CCCCC2)C=CC1OC(C)=O (stereo not given) | 3.4 | 4.47µM* | · | -18.4% | · | ·
O=C(NC1(C(F)(F)F)NC(=O)N(Cc2ccco2)C1=O)c1cccnc1 (stereo not given) | 0.6 | -1.1% | -2.0%[46.1 µM] | ? | 2.8% | -0.3%
O=C1N=C(N2CCOCC2)SC1=C1CCCCC1 | 2.2 | 2µM* | -5.2%[46.1 µM] | -2.4% | 12.5% | -24.2%
O=C(CCSc1ccccc1)N1CCCC1 | 0.0 | ? | 8.9% | 16.7% | 5.1% | 17.1%
CCN(CCO)c1nc(SC)nc2c1sc1nc(-c3ccco3)c3c(c12)CCC3 | 2.2 | 2µM* | -27.6%[46.1 µM] | ? | 3.55µM* | 33.0%
O=C(N=C1SC2CS(=O)(=O)CC2N1CCc1ccccc1)C1CCCCC1 (stereo not given) | · | · | · | 18.0% | · | ·
O=C(CSC1=NCCS1)c1ccc(Cl)cc1 | 2.4 | ? | -5.9% | ? | -3.9% | 0.7%
O=S(=O)(c1ccc(F)cc1)c1snnc1-c1ccccc1 | -30.5* | ? | 20.7% | -2.5% | -28.1% | -9.8%
COc1cccc(CCN2C(=O)C(=O)N([C@@H](CNCc3ccccc3)Cc3ccccc3F)C[C@@H]2C(C)(C)C)c1 | 6.7 | · | -0.1% | 5.2% | 4.0% | 7.1%
CCOc1ccc(NC(=O)CN2CCN(CC(=O)Nc3ccc(N(C)C)cc3)CC2)cc1 | 3.1 | · | · | 0.7% | · | ·
COc1ccc2oc(=O)c(/C(C)=N/Nc3nc(-c4cc(C)ccc4C)cs3)cc2c1 | 2.0 | ? | 2.5% | -12.9% | -14.3% | 13.2%
Cc1ccc(-n2ncc3c(=O)n(CC#N)cnc32)cc1C | 0.3 | 15.8µM* | -12.7%[46.1 µM] | 7.2% | ? | 8.9%

Screens deposited in PubChem BioAssay by National Center for Advancing Translational Sciences (NCATS).
